Laboratory results from PubChem BioAssay AID602327 (NMMLSC, 2012).
The other results are listed elsewhere or left out. Activity calls are given as the source filed them. No stated cut-off is given here; in the data, active means inhibition above about 25%; inactive means the rest.

Biological target: Lethal factor (Bacillus anthracis) (UniProt P15917)
Assay: Bacillus anthracis LF protease inhibitors, confirmation, biochemical, multiplex microsphere (AID 602327)
Details: multiplex microsphere protease cleavage assay; at 10 µM; stronger effect = higher value

Sequence of Lethal factor (Bacillus anthracis) (P15917 whole entry, looked up): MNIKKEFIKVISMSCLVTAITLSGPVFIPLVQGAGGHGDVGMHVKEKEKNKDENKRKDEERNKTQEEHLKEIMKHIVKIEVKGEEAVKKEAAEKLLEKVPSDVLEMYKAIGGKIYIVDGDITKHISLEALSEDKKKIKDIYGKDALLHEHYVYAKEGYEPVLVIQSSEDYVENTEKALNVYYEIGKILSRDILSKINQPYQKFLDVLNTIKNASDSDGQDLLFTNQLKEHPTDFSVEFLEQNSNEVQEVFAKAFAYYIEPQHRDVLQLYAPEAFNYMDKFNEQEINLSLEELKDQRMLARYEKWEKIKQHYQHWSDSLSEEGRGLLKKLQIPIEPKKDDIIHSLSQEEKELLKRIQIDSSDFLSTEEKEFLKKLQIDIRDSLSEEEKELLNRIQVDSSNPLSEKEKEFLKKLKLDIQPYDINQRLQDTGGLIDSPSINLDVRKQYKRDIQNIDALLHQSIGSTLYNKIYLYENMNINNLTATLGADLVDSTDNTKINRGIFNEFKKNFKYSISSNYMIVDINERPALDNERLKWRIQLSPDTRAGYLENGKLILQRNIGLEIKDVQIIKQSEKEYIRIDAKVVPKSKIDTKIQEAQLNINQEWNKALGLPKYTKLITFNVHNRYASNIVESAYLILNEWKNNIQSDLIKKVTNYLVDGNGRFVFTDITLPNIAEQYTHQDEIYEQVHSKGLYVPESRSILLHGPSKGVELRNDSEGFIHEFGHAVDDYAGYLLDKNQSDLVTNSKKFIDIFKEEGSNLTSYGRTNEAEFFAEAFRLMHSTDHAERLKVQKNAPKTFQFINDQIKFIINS

| Compound | inhibition |
| --- | --- |
| O=C(OCC(=O)c1c[nH]c2ccccc12)c1cccc(O)c1 | -2.5% (inactive) |
| COc1ccc(-c2cc3c(c4c2ccn4C)C2CCC3C2)cn1 (stereo not drawn) | 26.4% (active) |
| Cc1ccc(CNC(=O)c2cccc3c2C(=O)c2ccc(N4CCC(C)CC4)cc2S3(=O)=O)cc1 | 7.9% (inactive) |
| CCOc1ncccc1C(=O)OCC(=O)c1c[nH]c2ccccc12 | 10.4% (inactive) |
| Cc1cc2ccccc2n1CCNC(=O)COc1ccc2ccccc2c1 | 0.2% (inactive) |
| CC(=O)OCCN(CCCn1c(-c2ccncc2)nc2ccccc21)c1nc(-c2ccc(C)cc2)cs1 | 0.3% (inactive) |
| O=C(CN1CCN(c2ccccc2O)CC1)NC(=O)NCc1ccccc1 | -1.7% (inactive) |
| Cc1cc2cc(CNC(=O)c3ccc(S(=O)(=O)N4CCOCC4)cc3)ccc2[nH]1 | -0.8% (inactive) |
